This is an account of results in PubChem BioAssay (NCATS).

Records with an inconclusive call do not appear. Active and inactive are the calls of the source. Unless noted, the call rests on the fitted dose curve; in most records, active means well fitted curve in the direction sought with a large enough effect; inconclusive means small, poorly fitted or top-dose-only effect, or another doubt; inactive means no such curve, though single readings can be large; an effect the other way counts as inactive or inconclusive.

The target in experiment [1] is Cytochrome P450 3A4 (Homo sapiens) (UniProt P08684). Description: qHTS Assay for Inhibitors and Substrates of Cytochrome P450 3A4 (AID 884). Further: nearly all actives have a fitted effect of over 50% in size. The method, boiled down: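 Luminescent readout of luciferin produced by CYP3A4 (20 nM) dealkylation of Luciferin-PPXE, 25 uM (its KM). NADPH-driven reaction ran 60 min at RT after 10 min compound preincubation; data scaled to 57 uM ketoconazole as 100% inhibition.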
In general terms: Quantitative high-throughput screening tests each substance at several concentrations.

Experiment [2] can be described thus: MultiTox-Fluor Cytotoxicity Assay - LYMP1-001 - Live Cells (AID 947). Further: potency means the concentration at half of the fitted maximal effect.
Experiment [3] can be described thus: Cell Viability - LYMP2-013 (AID 970). Further: nearly all actives have a fitted effect of over 55% in size. Further: potency means the concentration at half of the fitted maximal effect. In short, it runs like this: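 In complete culture medium, human lymphoblastoid cells were dosed for 24 hr at 37 C, with tetraoctylammonium bromide (6.4pM to 92 uM) as positive control. Viability reflects luciferase-based ATP signal; AC50 derived from concentration-response curves.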
Experiment [4] is described as follows: Cell Viability - LYMP2-002 (AID 977).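 Further: compound exposure lasted 24 h at 37 °C.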 Further: potency means the concentration at half of the fitted maximal effect. The method, boiled down:
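Human lymphoblastoid cells (2500/well) in complete medium were preincubated 5 hr at 37 C, then exposed to compounds for 24 hr at 37 C. Intracellular ATP was read by CellTiter-Glo luminescence; AC50 came from Hill-equation concentration-response fits.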

Experiment [5] is described as follows: Cell Viability - LYMP2-006 (AID 978). Further: nearly all actives have a fitted effect of over 60% in size. Further: potency means the concentration at half of the fitted maximal effect. In short, it runs like this: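 qHTS, 1536-well; 2500 cells/well, 5 hr 37 C; cpd 24 hr 37 C; CellTiter-Glo 30 min RT; luminescence. Tetraoctylammonium bromide pos. ctrl. AC50 via Hill eqn.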
A short description of experiment [6]: Cell Viability - LYMP2-014 (AID 983). Further: nearly all actives have a fitted effect of over 50% in size. Further: potency means the concentration at half of the fitted maximal effect. In short, it runs like this:
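Quantitative HTS in lymphoblastoid cells: 24 hr compound exposure, then CellTiter-Glo ATP luminescence. Positive control was tetraoctylammonium bromide, 6.4pM to 92 uM.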

Experiment [7] can be described thus: qHTS assay for small molecule agonists of the antioxidant response element (ARE) signaling pathway measured by Nrf2-dependant transcriptional activity (AID 720636; active means well fitted curve in the direction sought with a large enough effect in the repeat runs; an effect the other way counts as inactive or inconclusive; further: potency means the concentration at half of the fitted maximal effect). The method, boiled down:
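Nrf2-dependent transcription read as ONE-Glo luciferase signal from ARE-luc HepG2 reporter cells after 16 hr compound treatment at 37 C, 5% CO2, in assay medium with 1% dialyzed FBS.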

In experiment [8] the test system is CP237. Description: qHTS profiling for inhibitors of Plasmodium falciparum proliferation (AID 504749). Further: nearly all actives have a fitted effect of over 60% in size. Further: potency means the concentration at half of the fitted maximal effect. The following applies: P. falciparum in erythrocytes, SYBR Green DNA, 72 h; series mostly up to 28.7 µM. In short, it runs like this:
(§1)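 In a 72 h erythrocytic culture (37 C, humidified, 5% CO2) at 2.5% hematocrit and 0.3% starting parasitemia, compounds were tested; SYBR Green I in detergent lysis buffer stained parasite DNA overnight.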

Experiment [9] has as its system DIV14. Described as above. The conditions noted are these: P. falciparum in erythrocytes, SYBR Green DNA, 72 h; series mostly up to 28.7 µM. The method, boiled down:
as §1

Experiment [10] relates to DIV30. The description is as above. The following applies: P. falciparum in erythrocytes, SYBR Green DNA, 72 h; series mostly up to 28.7 µM. In short, it runs like this: as §1
For experiment [11], the system named is Dd2. Described as above. The following applies: P. falciparum in erythrocytes, SYBR Green DNA, 72 h; series mostly up to 28.7 µM. In short, it runs like this: as §1
Experiment [12] deals with ECU. The experiment is described as above. The following applies: P. falciparum in erythrocytes, SYBR Green DNA, 72 h; series mostly up to 28.7 µM. In short, it runs like this:
as §1

Experiment [13] deals with FAB9. The experiment is described as above. The following applies: P. falciparum in erythrocytes, SYBR Green DNA, 72 h; series mostly up to 28.7 µM. The method, boiled down:
as §1

Experiment [14] deals with GB4. Described as above. The conditions noted are these: P. falciparum in erythrocytes, SYBR Green DNA, 72 h; series mostly up to 28.7 µM. The method, boiled down:
as §1

For experiment [15], the system named is ICS. The description is as above. The conditions noted are these: P. falciparum in erythrocytes, SYBR Green DNA, 72 h; series mostly up to 28.7 µM. In short, it runs like this:
as §1

Experiment [16] concerns JCK. The description is as above. The conditions noted are these: P. falciparum in erythrocytes, SYBR Green DNA, 72 h; series mostly up to 28.7 µM. In short, it runs like this: as §1
In experiment [17] the test system is PAD. The experiment is described as above. The following applies: P. falciparum in erythrocytes, SYBR Green DNA, 72 h; series mostly up to 28.7 µM. In short, it runs like this: as §1
The subject of experiment [18] is PC49. The description is as above. The following applies: P. falciparum in erythrocytes, SYBR Green DNA, 72 h; series mostly up to 28.7 µM. In short, it runs like this:
as §1

Experiment [19] has as its system TAB113. Described as above. The following applies: P. falciparum in erythrocytes, SYBR Green DNA, 72 h; series mostly up to 28.7 µM. In short, it runs like this:
as §1

For experiment [20], the system named is TAB109. Described as above. The following applies: P. falciparum in erythrocytes, SYBR Green DNA, 72 h; series mostly up to 28.7 µM. The method, boiled down: as §1

Chain of Cytochrome P450 3A4 (Homo sapiens) (P08684 whole entry, looked up): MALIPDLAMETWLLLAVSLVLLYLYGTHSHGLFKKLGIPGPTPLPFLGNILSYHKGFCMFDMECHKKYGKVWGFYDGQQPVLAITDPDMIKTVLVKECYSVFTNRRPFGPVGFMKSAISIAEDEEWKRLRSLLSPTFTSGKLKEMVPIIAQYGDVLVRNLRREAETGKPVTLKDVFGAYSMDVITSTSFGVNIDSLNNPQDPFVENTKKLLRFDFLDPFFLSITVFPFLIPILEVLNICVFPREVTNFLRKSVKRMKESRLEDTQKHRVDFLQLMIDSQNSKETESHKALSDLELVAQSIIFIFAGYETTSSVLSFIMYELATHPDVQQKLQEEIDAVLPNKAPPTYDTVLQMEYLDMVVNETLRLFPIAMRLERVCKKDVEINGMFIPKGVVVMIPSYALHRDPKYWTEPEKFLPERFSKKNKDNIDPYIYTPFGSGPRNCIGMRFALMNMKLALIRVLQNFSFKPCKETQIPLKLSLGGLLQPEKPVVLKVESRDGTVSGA

In the case of `CN(C)c1ccc(N=O)cc1`, the Potency entry in [1] is “inactive”. In addition, the Potency in experiment [2] is 10000 nM (active); in [3] it was 1580 nM (active); in [4], 2510 nM (active); in [5] it was 2000 nM (active); in experiment [6], 2510 nM (active); in experiment [7], 26600 nM (active).
In the case of `CC(=O)[O-].CC(=O)[O-].O.O.[Cd+2]`, the Potency entry in [2] is “inactive”.
On to `O=C(O)C1C(C(=O)O)C2(Cl)C(Cl)=C(Cl)C1(Cl)C2(Cl)Cl` (stereo unspecified), for which the Potency entry in [1], in [2], in [3], in experiment [4], in experiment [5] and in experiment [6] was “inactive” each time. In [7], the Potency entry is “inactive”.
On to `Nc1ccccc1C(=O)OCCc1ccccc1`, for which the Potency result in experiment [2], in [3], in experiment [4], in [5] and in [6] was “inactive” throughout.
For the molecule `O=[N+]([O-])C(Br)Br`, the Potency result in experiment [1] and in [2] was “inactive” each time. Further, the Potency in [3] was 12600 nM (active); in experiment [4], 10000 nM (active); in experiment [5] it was 20000 nM (active); in [6], 15800 nM (active).
As for `Clc1ccc(C(c2ccc(Cl)cc2)C(Cl)Cl)cc1`, the Potency entry in [1], in experiment [3], in experiment [4], in experiment [5], in experiment [6] and in experiment [7] was “inactive” throughout.
Turning to `CC(C)CC(C)Nc1ccc(Nc2ccccc2)cc1` (stereo unspecified), the Potency is 50100 nM (active) in [3], 39800 nM (active) in [4], 39800 nM (active) in [5] and 39800 nM (active) in experiment [6].
Regarding `Cc1ccc2ccccc2c1C`, the Potency entry in experiment [7] is “inactive”.
As for `CC1(C)[C@@H](C=C(Cl)Cl)[C@@H]1C(=O)OCc1c(F)c(F)cc(F)c1F`, the Potency result in [8], in experiment [9], in experiment [10], in [11], in [12] and in experiment [13] was “inactive” in each case. Also, the Potency entry in [14], in experiment [15], in experiment [16], in experiment [17], in experiment [18] and in experiment [19] was “inactive” throughout.
Turning to `CCCCCC(O)C1C(=O)OC(C)C(O)\C=C/C=C\C=C/C=C\C=C(\C)C(O)C(O)C(O)CC(O)CC(O)CC(O)CC(O)CC1O` (stereo unspecified), the Potency result in experiment [8], in [9], in experiment [10], in experiment [11], in experiment [12] and in experiment [13] was “inactive” throughout. The Potency result in experiment [14], in experiment [15], in [16], in experiment [17], in experiment [18] and in experiment [20] was “inactive” in each case. Moreover, in experiment [19], the Potency entry is “inactive”.
Regarding `C[C@@H]1CC[C@H]2[C@@H](C)C(=O)O[C@@H]3OC4(C)CC[C@@H]1C32OO4` (stereo partly specified), the Potency in experiment [8] is 10 nM (active); in experiment [9], 7.6 nM (active); in [10], 8.5 nM (active); in experiment [11], 6.3 nM (active); in experiment [12] it was 5.6 nM (active); in [13], 7.9 nM (active). In addition, the Potency is 6.7 nM (active) in experiment [14]; 2.5 nM (active) in [15]; 7.1 nM (active) in experiment [17]; 4.5 nM (active) in experiment [20]; 5.6 nM (active) in experiment [19].
On to `Cc1ccc2c(c1)[C@@H]1CN(C)CC[C@H]1N2`, for which the Potency result in experiment [9], in [11], in experiment [12], in experiment [13], in experiment [15] and in experiment [16] was “inactive” each time. Moreover, the Potency entry in experiment [17], in experiment [18], in experiment [20] and in experiment [19] was “inactive” in each case.
In the case of `CC1(C)S[C@@H]2[C@H](N)C(=O)N2C1C(=O)O` (stereo partly specified), the Potency result in experiment [8], in experiment [9], in [10], in experiment [11], in experiment [12] and in [13] was “inactive” each time. The Potency result in [14], in [15], in experiment [16], in experiment [17], in experiment [18] and in experiment [20] was “inactive” each time. Moreover, the Potency entry in experiment [19] is “inactive”.
